PubChem BioAssay (Tox21)
Several values for one entry are separate records, joined by “and”; a condition that tells them apart may be missing. Equal values may be shown once. Results filed as inconclusive are left out. Entries that show only a call come without a potency. A structure can be active in one record and inactive in another. Activity calls are given as the source filed them. Unless noted, calls follow the shape of the full dose curve.

Legend:
[1] = Nuclear factor erythroid 2-related factor 2/antioxidant responsive element (Nrf2/ARE) small molecule agonists: qHTS cell viability counter screen in human keratinocytes (AID 1919968; active = well fitted curve in the direction sought with a large enough effect in the repeat runs; an effect the other way counts as inactive or inconclusive; also: nearly all actives have a fitted effect of over 55% in size)
Outline: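 Cells of the KeratinoSens line were plated at 1,500 per well and left for 5 h before compound transfer from DMSO stocks. After a 23 h incubation (37 C, 5% CO2), CellTiter-Fluor was added. Signal was taken as fluorescence intensity 1 h later.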

[2] = Nuclear factor erythroid 2-related factor 2/antioxidant responsive element (Nrf2/ARE) small molecule agonists: luciferase reporter gene qHTS assay in human keratinocytes (AID 1919969); also: nearly all actives have a fitted effect of over 35% in size; also: potency is read from the fitted curve at half-maximal effect
[3] = target: Gonadotropin-releasing hormone receptor (Homo sapiens) (UniProt P30968); assay: Human gonadotropin-releasing hormone receptor (GnRHR) small molecule agonists, calcium flux assay in GnRHR-HEK293 cells (AID 1920063); also: nearly all actives have a fitted effect of over 35% in size
Outline: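 Compounds dissolved in DMSO are pin-transferred onto dye-loaded GnRHR-HEK293 cells, which were seeded 18 h before at 37 C/5% CO2. Calcium signal is read as fluorescence intensity at 1 s intervals for 3 min.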

[4] = target: KiSS-1 receptor (Homo sapiens) (UniProt Q969F8); assay: Human kisspeptin (KISS1R) small molecule agonists, calcium flux assay in KISS1R-HEK293 cells (AID 1920064; active = well fitted curve in the direction sought with a large enough effect in the repeat runs; an effect the other way counts as inactive or inconclusive)
Outline: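 Cell line: HEK293, stable human KISS1R. Dye loading 1 h at 37 C after 18 h culture. Read: kinetic fluorescence, 480/540 nm, 3 min at 1 s intervals.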

[5] = G protein-coupled receptor (GPCR) small molecule agonists, calcium flux assay: HEK293 wild type cell line counter screen (AID 1920065)
Outline: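 Tox21 10K compounds, 15 concentrations each in triplicate, pin-transferred in DMSO onto dye-loaded cells; kinetic read at 480/540 nm for 3 min, 1 s intervals.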

[6] = p53 small molecule agonists, cell-based qHTS assay with human liver microsomes (AID 1963577)
Outline: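 p53RE-bla cells, 4,000/well, compound added after 5 h, with human liver microsomes 0.5 mg/mL and NADPH 0.5 mg/mL final; 16 h at 37 C, then LiveBLAzer 2 h RT, fluorescence.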

[7] = p53 small molecule agonists, cell-based qHTS assay with rat liver microsomes (AID 1963578)
Outline: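 p53RE-bla cells, 4,000/well, pre-incubated 5 h, then given compounds plus rat liver microsomes (0.5 mg/mL final) and NADPH (0.5 mg/mL final). Incubation 16 h at 37 C; beta-lactamase reporter read by LiveBLAzer fluorescence after 2 h at room temperature.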

[8] = p53 small molecule agonists, cell-based qHTS assay with human liver microsomes: qHTS cell viability counter screen (AID 1963579); also: nearly all actives have a fitted effect of over 45% in size
Outline: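 p53RE-bla cells, 4,000/well, dosed 5 hours after plating, with human liver microsomes (0.5 mg/mL final) plus NADPH (0.5 mg/mL final), 16 hours at 37 C. Viability read as CellTiter-Glo luminescence after 30 min at room temperature.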

[9] = p53 small molecule agonists, cell-based qHTS assay with rat liver microsomes: qHTS cell viability counter screen (AID 1963580); also: nearly all actives have a fitted effect of over 45% in size
Outline: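 Rat liver microsome (0.5 mg/mL final) and NADPH (0.5 mg/mL final) co-incubation with compounds for 16 h at 37 C on HCT-116 p53RE-bla cells; cytotoxicity taken from intracellular ATP luminescence.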

[10] = p53 small molecule agonists, cell-based qHTS assay: qHTS cell viability counter screen (AID 1963581); also: nearly all actives have a fitted effect of over 45% in size
Outline: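 ATP content measured by luminescence in HCT-116 p53RE-bla cells treated 16 h at 37 C, same wells as the reporter screen.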

[11] = p53 small molecule agonists, cell-based qHTS assay (AID 1963582; active = well fitted activation curve with a large enough effect in the signal ratio in the repeat runs, not every such curve was filed as active; the % refers to the signal ratio)
Outline: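 16 h compound exposure (37 C) of p53 response element–bla cells, preceded by 5 h recovery at 37 C/5% CO2; read-out via LiveBLAzer B/G FRET substrate, 2 h RT, fluorescence intensity.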

[12] = target: 5-hydroxytryptamine receptor 2A (Homo sapiens) (UniProt P28223); assay: 5-hydroxytryptamine receptor 2A (HTR2A) small molecule antagonists, cell-based qHTS assay (AID 1963586); also: nearly all actives have a fitted effect of over 45% in size
Outline: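 CHO cells stably expressing human HTR2A were plated for 18 h at 37 C, then loaded with calcium dye for 1 h. Compounds were preincubated 5 min at room temperature before DOI (4 nM solution) was added. Kinetic fluorescence was read for 3 min.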

[13] = target: 5-hydroxytryptamine receptor 2A (Homo sapiens) (UniProt P28223); assay: 5-hydroxytryptamine receptor 2A (HTR2A) small molecule agonists, cell-based qHTS assay (AID 1963587); also: nearly all actives have a fitted effect of over 30% in size
Outline: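 Kinetic calcium-flux fluorescence (2 min, 1 sec intervals) after compound addition in agonist mode. HTR2A-CHO cells were cultured 18 h, then dye-loaded 1 h at 37 C.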

[14] = target: Muscarinic acetylcholine receptor M1 (Homo sapiens) (UniProt P11229); assay: Cholinergic receptor muscarinic 1 (CHRM1) small molecule antagonists, cell-based qHTS assay (AID 1963588); also: nearly all actives have a fitted effect of over 40% in size
Outline: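 Compounds were tested at 15 concentrations in three independent runs. Dye-loaded CHRM1-CHO cells were exposed 5 min at room temperature before stimulation by acetylcholine added at 50nM. Intracellular calcium was read kinetically on FDSS for 3 min.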

[15] = target: Muscarinic acetylcholine receptor M1 (Homo sapiens) (UniProt P11229); assay: Cholinergic receptor muscarinic 1 (CHRM1) small molecule agonists, cell-based qHTS assay (AID 1963589); also: nearly all actives have a fitted effect of over 35% in size
Outline: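 Homogeneous fluorescence calcium flux, agonist mode. Human M1-expressing CHO cells; compound dosed at 15 concentrations, three independent runs; signal sampled every 1 sec.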

[16] = cAMP Responsive Elements (CRE) small molecule agonists, cell-based qHTS assay (AID 1963590)
Outline: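 HEK 293T cells stably bearing CRE-bla were plated at 2,000 cells per well and rested 18 h. Compounds, positive controls or DMSO were added for 3 h at 37 C. LiveBLAzer B/G substrate was then loaded for 2 h at room temperature.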

[17] = cAMP Responsive Elements (CRE) small molecule antagonists, cell-based qHTS assay (AID 1963591; active = well fitted inhibition curve with a large enough effect in the signal ratio in the repeat runs, not every such curve was filed as active; the % refers to the signal ratio)
Outline: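 First, CRE-bla HEK293T cells settled 18 h at 37 C. Next, compound and 0.25 uM final NKH477 were applied for 3 h. Last, LiveBLAzer B/G substrate was loaded for 2 h at room temperature.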

[18] = target: Beta-2 adrenergic receptor (Homo sapiens) (UniProt P07550); assay: Adrenergic beta2 receptor (ADRB2) small molecule antagonists, cell-based qHTS assay (AID 1963592); also: series mostly up to about 92 µM; nearly all actives have a fitted effect of over 50% in size
Outline: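 Assay format: CHO-ADRB2 cells, 18-20hr seeding at 37C/5% CO2, then compound plus 1nM isoproterenol agonist mix for 0.5hr RT. Homogeneous time-resolved fluorescence cAMP detection after 1hr, expressed as 665/615 nm ratio.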

[19] = target: D(2) dopamine receptor (Homo sapiens) (UniProt P14416); assay: Dopamine D2 receptor (DRD2) small molecule agonists, cell-based qHTS assay (AID 1963594); also: nearly all actives have a fitted effect of over 35% in size
Outline: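 cAMP accumulation in DRD2-HEK293 cells measured by HTRF after 1 h detection; compounds added 10 min before NKH477 (200nM […]) forskolin-analogue stimulation, 30 min at room temperature, with Ro20-1724 present at 0.1 mM final.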

[20] = target: D(2) dopamine receptor (Homo sapiens) (UniProt P14416); assay: Dopamine D2 receptor (DRD2) small molecule antagonists, cell-based qHTS assay (AID 1963595; active = well fitted inhibition curve with a large enough effect in the signal ratio in the repeat runs, with a control signal flat; the % refers to the signal ratio)
Outline: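 Stable D2 receptor HEK293 line, 24 h after seeding. Compound preincubated 10 min, then quinpirole (12 nM) with forskolin analogue NKH477 (200 nM), 30 min, room temperature. Detection by time-resolved FRET of cAMP.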

Chain of 5-hydroxytryptamine receptor 2A (Homo sapiens) (P28223 whole entry, looked up): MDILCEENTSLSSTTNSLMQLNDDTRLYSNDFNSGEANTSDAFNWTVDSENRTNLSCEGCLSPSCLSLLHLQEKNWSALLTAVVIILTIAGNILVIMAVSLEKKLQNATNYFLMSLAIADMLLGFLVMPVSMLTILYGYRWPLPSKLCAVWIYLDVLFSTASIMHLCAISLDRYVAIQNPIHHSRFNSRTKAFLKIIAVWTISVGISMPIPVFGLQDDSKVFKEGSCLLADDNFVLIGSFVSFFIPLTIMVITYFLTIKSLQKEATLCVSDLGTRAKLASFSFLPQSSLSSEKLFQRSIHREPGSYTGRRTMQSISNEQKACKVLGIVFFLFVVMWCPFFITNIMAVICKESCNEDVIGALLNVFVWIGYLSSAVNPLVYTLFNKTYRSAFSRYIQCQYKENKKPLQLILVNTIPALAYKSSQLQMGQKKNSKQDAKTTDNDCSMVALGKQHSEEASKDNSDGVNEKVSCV
Chain of Muscarinic acetylcholine receptor M1 (Homo sapiens) (P11229 whole entry, looked up): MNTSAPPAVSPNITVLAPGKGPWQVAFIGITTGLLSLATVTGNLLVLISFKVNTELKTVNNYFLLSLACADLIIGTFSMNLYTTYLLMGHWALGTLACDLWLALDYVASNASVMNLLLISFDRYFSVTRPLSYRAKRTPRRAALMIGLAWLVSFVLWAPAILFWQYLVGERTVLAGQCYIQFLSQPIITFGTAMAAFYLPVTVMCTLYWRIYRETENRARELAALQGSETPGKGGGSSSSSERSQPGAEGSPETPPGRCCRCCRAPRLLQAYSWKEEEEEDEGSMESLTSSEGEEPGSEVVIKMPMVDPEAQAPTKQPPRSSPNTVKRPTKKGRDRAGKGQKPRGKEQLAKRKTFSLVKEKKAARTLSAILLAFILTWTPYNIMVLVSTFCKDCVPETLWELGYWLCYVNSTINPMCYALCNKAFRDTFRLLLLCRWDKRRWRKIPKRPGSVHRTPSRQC
Chain of Beta-2 adrenergic receptor (Homo sapiens) (P07550 whole entry, looked up): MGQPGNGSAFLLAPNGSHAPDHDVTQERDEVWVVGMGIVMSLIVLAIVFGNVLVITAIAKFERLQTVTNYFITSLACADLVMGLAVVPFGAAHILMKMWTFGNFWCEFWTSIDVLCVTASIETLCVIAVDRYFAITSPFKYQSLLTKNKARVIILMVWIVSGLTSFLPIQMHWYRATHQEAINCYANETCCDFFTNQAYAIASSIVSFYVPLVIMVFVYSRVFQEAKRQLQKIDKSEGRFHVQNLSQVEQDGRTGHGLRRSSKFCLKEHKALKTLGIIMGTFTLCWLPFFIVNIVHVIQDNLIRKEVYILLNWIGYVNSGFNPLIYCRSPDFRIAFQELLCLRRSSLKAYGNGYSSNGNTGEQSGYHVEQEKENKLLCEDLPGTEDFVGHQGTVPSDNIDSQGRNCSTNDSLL
Chain of KiSS-1 receptor (Homo sapiens) (Q969F8 whole entry, looked up): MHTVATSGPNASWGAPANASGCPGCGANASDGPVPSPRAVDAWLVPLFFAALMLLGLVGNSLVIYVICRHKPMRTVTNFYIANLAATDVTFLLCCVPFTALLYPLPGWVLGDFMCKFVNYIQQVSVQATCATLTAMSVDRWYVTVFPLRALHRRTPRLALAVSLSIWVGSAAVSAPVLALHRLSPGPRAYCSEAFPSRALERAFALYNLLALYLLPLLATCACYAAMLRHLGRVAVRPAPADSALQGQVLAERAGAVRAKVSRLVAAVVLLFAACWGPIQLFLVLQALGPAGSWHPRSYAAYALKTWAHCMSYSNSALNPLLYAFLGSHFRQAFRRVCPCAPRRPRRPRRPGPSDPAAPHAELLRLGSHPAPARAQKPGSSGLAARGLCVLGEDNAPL
Chain of Gonadotropin-releasing hormone receptor (Homo sapiens) (P30968 whole entry, looked up): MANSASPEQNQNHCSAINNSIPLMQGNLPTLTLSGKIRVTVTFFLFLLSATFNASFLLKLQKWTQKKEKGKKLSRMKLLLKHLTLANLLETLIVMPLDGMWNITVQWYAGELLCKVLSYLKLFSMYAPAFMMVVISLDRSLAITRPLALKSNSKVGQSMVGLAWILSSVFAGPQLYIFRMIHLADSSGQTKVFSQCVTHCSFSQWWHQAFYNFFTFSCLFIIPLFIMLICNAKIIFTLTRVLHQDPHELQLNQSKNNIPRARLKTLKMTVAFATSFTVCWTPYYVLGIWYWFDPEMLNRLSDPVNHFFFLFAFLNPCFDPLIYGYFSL
Chain of D(2) dopamine receptor (Homo sapiens) (P14416 whole entry, looked up): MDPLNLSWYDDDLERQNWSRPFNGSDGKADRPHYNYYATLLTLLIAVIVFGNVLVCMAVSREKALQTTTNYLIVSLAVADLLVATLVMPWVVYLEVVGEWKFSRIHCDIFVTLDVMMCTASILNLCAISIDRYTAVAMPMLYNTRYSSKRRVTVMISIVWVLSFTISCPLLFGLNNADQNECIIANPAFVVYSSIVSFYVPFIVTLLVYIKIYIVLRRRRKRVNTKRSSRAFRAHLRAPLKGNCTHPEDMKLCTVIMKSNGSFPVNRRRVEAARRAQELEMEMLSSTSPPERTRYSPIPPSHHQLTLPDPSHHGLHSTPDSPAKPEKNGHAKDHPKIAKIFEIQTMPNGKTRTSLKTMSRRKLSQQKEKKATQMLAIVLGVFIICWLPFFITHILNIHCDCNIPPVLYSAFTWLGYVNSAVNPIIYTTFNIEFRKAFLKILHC

Structure (SMILES)	Potency [1]	Potency [2]	Potency [3]	Potency [4]	Potency [5]	Potency [6]	Potency [7]	Potency [8]	Potency [9]	Potency [10]	Potency [11]	Potency [12]	Potency [13]	Potency [14]	Potency [15]	Potency [16]	Potency [17]	Potency [18]	Potency [19]	Potency [20]
COc1ccc(N)cc1	inactive	inactive and 68 µM (active)	inactive	inactive	inactive	inactive	inactive	inactive	inactive	inactive	inactive	inactive	inactive	inactive	inactive	inactive	inactive	inactive		
CCCCCCCCCCOC(=O)c1ccccc1C(=O)OCCCCCCCCCC	inactive	inactive	inactive	inactive	inactive	inactive	inactive	inactive	inactive	inactive	inactive	inactive	inactive	inactive	inactive	inactive	inactive	inactive	inactive	inactive
CCCC(C)(COC(N)=O)COC(=O)NC(C)C (configuration not stated)	inactive	inactive	inactive	inactive	inactive	inactive	inactive	inactive	inactive	inactive	inactive	inactive	inactive	inactive	inactive	inactive	inactive	inactive	inactive	inactive
COC(=O)C(Cl)C(=O)OC	inactive	inactive	inactive	inactive	inactive	inactive	inactive	inactive	inactive	inactive	inactive	inactive	inactive	inactive	inactive	inactive	inactive	inactive	inactive	inactive
CCCCN(CC)C(=O)SCCC	inactive	inactive	inactive	inactive	inactive	inactive	inactive	inactive	inactive	inactive	inactive	inactive	inactive	inactive	inactive	inactive	inactive	inactive	inactive	
CCNc1nc(NC(C)C)nc(OC)n1	inactive	inactive	inactive	inactive	inactive	inactive	inactive	inactive	inactive	inactive	inactive	inactive	inactive	inactive	inactive	inactive	inactive	inactive	inactive	inactive
CCCCCCCCCCBr	inactive	inactive	inactive	inactive	inactive	inactive	inactive	inactive	inactive	inactive	inactive	inactive	inactive	inactive	inactive	inactive	inactive	inactive	inactive	inactive
Cc1ccccc1[N+](=O)[O-]	inactive	inactive	inactive	inactive	inactive	inactive	inactive	inactive	inactive	inactive	inactive	inactive	inactive	inactive	inactive	inactive	inactive	inactive	inactive	inactive
CN(C)CCc1ccc(O)cc1	inactive	inactive	inactive	inactive	inactive	inactive	inactive	inactive	inactive	inactive	inactive	inactive	inactive	inactive	inactive	inactive	inactive	inactive	inactive	inactive
COc1cc(OC)nc(Sc2cccc(Cl)c2C(=O)O)n1	inactive	inactive	inactive	inactive	inactive	inactive	inactive	inactive	inactive	inactive	inactive	inactive	inactive	inactive	inactive	inactive	inactive	inactive	inactive	inactive
Nc1ccc(Oc2ccc(N)cc2)cc1	inactive	inactive	inactive	inactive	inactive	inactive	inactive	inactive	inactive	inactive	inactive	inactive	inactive	inactive	inactive	inactive	inactive	inactive	inactive	inactive
c1ccoc1	inactive	inactive	inactive	inactive	inactive	inactive	inactive	inactive	inactive	inactive	inactive	inactive	inactive	inactive	inactive	inactive	inactive	inactive	inactive	inactive
C=CCOC(N)=O	inactive	inactive	inactive	inactive	inactive	inactive	inactive	inactive	inactive	inactive	inactive	inactive	inactive	inactive	inactive	inactive	inactive	inactive	inactive	inactive
CC(O)CCO (configuration not stated)	inactive	inactive	inactive	inactive	inactive	inactive	inactive	inactive	inactive	inactive	inactive	inactive	inactive	inactive	inactive	inactive	inactive	inactive	inactive	inactive
O=C(Cl)OCc1ccccc1	inactive	inactive	inactive	inactive	inactive	inactive	inactive	inactive	inactive	inactive	inactive	inactive	inactive	inactive	inactive	inactive	inactive	inactive	inactive	inactive
